PubChem BioAssay (Tox21)
Results filed as inconclusive are left out. The source made the active and inactive calls. Calls follow the shape of the dose curve; as a rule, active = well fitted curve in the direction sought with a large enough effect in the repeat runs; inconclusive = weak or mixed curves; inactive = no such curve, though single readings can be large; an effect the other way counts as inactive or inconclusive.

How the values were obtained:
[1] = qHTS RealTime-Glo MT Cell Viability Assay in HepG2 cells - 40 hour (AID 1224870); also: nearly all actives have a fitted effect of over 50% in size
Summary of the method: (§1)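 HepG2 cells mixed with RealTime-Glo MT reagents (NanoLuc plus cell-permeant prosubstrate) were seeded at 600 cells/well, incubated 5 h at 37 C/5% CO2, then pinned with compounds in DMSO; nonlytic luminescence tracked viability during 40 h treatment.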

[2] = A CellTox Green Cytotoxicity Assay to monitor cytotoxicity in HEK293 cells - 40 hour (AID 1224871); also: nearly all actives have a fitted effect of over 45% in size
Summary of the method: (§2)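 Dead-cell fluorescence measured kinetically: asymmetric cyanine dye, HEK293, 600 cells/well, 5 h settle, 23 nL cpd/DMSO, 37 C, reads 0–40 h every 8 h.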

[3] = qHTS RealTime-Glo MT Cell Viability Assay in HEK293 cells - 16 hour (AID 1224872); also: top concentration of the series differs between compounds; nearly all actives have a fitted effect of over 50% in size
Summary of the method: (§3)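 HEK293 cells seeded with NanoLuc/prosubstrate reagent, rested 5 h at 37 C, then dosed and kept at 37 C up to 40 h. Nonlytic real-time luminescence from viable cells read at 0, 8, 16, 24, 32 and 40 h.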

[4] = qHTS RealTime-Glo MT Cell Viability Assay in HepG2 cells - 8 hour (AID 1224873); also: nearly all actives have a fitted effect of over 55% in size
Summary of the method: as §1

[5] = qHTS RealTime-Glo MT Cell Viability Assay in HEK293 cells - 40 hour (AID 1224874); settings: RealTime-Glo luminescence; max response: active compounds read low; also: nearly all actives have a fitted effect of over 50% in size
Summary of the method: (§4)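 600 HEK293 cells per well, dispensed already mixed with RealTime-Glo MT reagents. Compound dosing came 5 h later. The same wells were read for luminescence at 0, 8, 16, 24, 32 and 40 h of exposure at 37 C.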

[6] = A CellTox Green Cytotoxicity Assay to monitor cytotoxicity in HEK293 cells - 24 hour (AID 1224875); also: series mostly up to about 77 µM; nearly all actives have a fitted effect of over 45% in size
Summary of the method: as §2

[7] = A CellTox Green Cytotoxicity Assay to monitor cytotoxicity in HepG2 cells - 16 hour (AID 1224876); also: nearly all actives have a fitted effect of over 45% in size
Summary of the method: (§5)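 First, HepG2 cells (600/well) mixed with reagent were plated; second, after 5 h at 37 C they received compounds via pintool; third, fluorescence was measured at 0 h through 40 h at 8 h intervals.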

[8] = qHTS RealTime-Glo MT Cell Viability Assay in HepG2 cells - 32 hour (AID 1224877); also: nearly all actives have a fitted effect of over 55% in size
Summary of the method: (§6)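 HepG2 cells (600/well) were dispensed with RealTime-Glo reagents, incubated 5 h at 37 °C, then treated with compounds in DMSO for up to 40 h. Nonlytic NanoLuc luminescence reflecting viable cells was read at each stated time point.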

[9] = A CellTox Green Cytotoxicity Assay to monitor cytotoxicity in HepG2 cells - 24 hour (AID 1224878); also: nearly all actives have a fitted effect of over 45% in size
Summary of the method: as §5

[10] = qHTS RealTime-Glo MT Cell Viability Assay in HEK293 cells - 0 hour (AID 1224880)
Summary of the method: as §4

[11] = A CellTox Green Cytotoxicity Assay to monitor cytotoxicity in HEK293 cells - 32 hour (AID 1224881); also: nearly all actives have a fitted effect of over 40% in size
Summary of the method: as §2

[12] = A CellTox Green Cytotoxicity Assay to monitor cytotoxicity in HepG2 cells - 0 hour (AID 1224882); also: nearly all actives have a fitted effect of over 35% in size
Summary of the method: as §5

[13] = A CellTox Green Cytotoxicity Assay to monitor cytotoxicity in HepG2 cells - 32 hour (AID 1224883); also: nearly all actives have a fitted effect of over 50% in size
Summary of the method: as §5

[14] = A CellTox Green Cytotoxicity Assay to monitor cytotoxicity in HEK293 cells - 8 hour (AID 1224884); also: nearly all actives have a fitted effect of over 35% in size
Summary of the method: as §2

[15] = qHTS RealTime-Glo MT Cell Viability Assay in HepG2 cells - 16 hour (AID 1224885); also: nearly all actives have a fitted effect of over 50% in size
Summary of the method: as §6

[16] = qHTS RealTime-Glo MT Cell Viability Assay in HEK293 cells - 24 hour (AID 1224886)
Summary of the method: as §3

[17] = qHTS RealTime-Glo MT Cell Viability Assay in HEK293 cells - 8 hour (AID 1224887)
Summary of the method: as §4

[18] = A CellTox Green Cytotoxicity Assay to monitor cytotoxicity in HEK293 cells - 16 hour (AID 1224888); also: nearly all actives have a fitted effect of over 35% in size
Summary of the method: as §2

[19] = qHTS RealTime-Glo MT Cell Viability Assay in HepG2 cells - 0 hour (AID 1224889); also: nearly all actives have a fitted effect of over 50% in size
Summary of the method: as §6

[20] = A CellTox Green Cytotoxicity Assay to monitor cytotoxicity in HepG2 cells - 40 hour (AID 1224879); also: nearly all actives have a fitted effect of over 40% in size
Summary of the method: as §5
% is scaled to controls: 0 for no effect and ±100 for the full control effect.

O=C(Nc1ccccc1)c1cc([N+](=O)[O-])ccc1Cl
inactive: Potency [1] | Potency [2] | Potency [3] | outcome [4] | max response [5] -23.2% | Potency [6] | Potency [7] | Potency [8] | Potency [9] | Potency [10] | Potency [11] | Potency [12] | Potency [13] | Potency [14] | outcome [15] | Potency [16] | Potency [17] | Potency [18] | Potency [19]

CS(C)=O
inactive: Potency [1] | Potency [2] | Potency [3] | outcome [4] | Potency [6] | Potency [7] | Potency [8] | Potency [9] | Potency [20] | Potency [10] | Potency [11] | Potency [12] | Potency [13] | Potency [14] | outcome [15] | Potency [17] | Potency [18] | Potency [19]

O=C(c1ccc(Cl)cc1)c1ccc(Cl)cc1
inactive: Potency [1] | Potency [2] | Potency [3] | outcome [4] | max response [5] -15% | Potency [6] | Potency [7] | Potency [8] | Potency [10] | Potency [12] | Potency [14] | outcome [15] | Potency [16] | Potency [17] | Potency [18] | Potency [19]

CC(C)(C)N
inactive: Potency [1] | Potency [2] | Potency [3] | outcome [4] | max response [5] 1.55% | Potency [6] | Potency [7] | Potency [8] | Potency [9] | Potency [11] | Potency [12] | Potency [13] | Potency [14] | outcome [15] | Potency [16] | Potency [17] | Potency [18] | Potency [19]

O=C(OC1C[C@H]2CC[C@@H](C1)[N+]21CCCC1)C(O)(c1ccccc1)c1ccccc1 (stereo not given in full)
inactive: Potency [1] | Potency [2] | Potency [3] | outcome [4] | max response [5] 0.515% | Potency [6] | Potency [7] | Potency [8] | Potency [9] | Potency [11] | Potency [12] | Potency [13] | Potency [14] | outcome [15] | Potency [16] | Potency [17] | Potency [18] | Potency [19]

O=C1CCCN1CCO
inactive: Potency [1] | Potency [2] | Potency [3] | outcome [4] | max response [5] -23.9% | Potency [6] | Potency [7] | Potency [8] | Potency [9] | Potency [20] | Potency [11] | Potency [12] | Potency [13] | Potency [14] | outcome [15] | Potency [16] | Potency [18] | Potency [19]

CCCCCCCCCCCCCCCCC(=O)O
inactive: Potency [1] | Potency [2] | Potency [3] | outcome [4] | max response [5] 3.49% | Potency [6] | Potency [7] | Potency [8] | Potency [9] | Potency [20] | Potency [12] | Potency [13] | Potency [14] | outcome [15] | Potency [16] | Potency [17] | Potency [18] | Potency [19]

OCCOc1cccc(OCCO)c1
inactive: Potency [1] | Potency [2] | Potency [3] | outcome [4] | Potency [6] | Potency [7] | Potency [8] | Potency [9] | Potency [20] | Potency [10] | Potency [11] | Potency [12] | Potency [13] | Potency [14] | outcome [15] | Potency [17] | Potency [18] | Potency [19]

Cc1c(-c2cccnc2)c2ccccc2n1CCCCC(=O)O
inactive: Potency [1] | Potency [2] | Potency [3] | outcome [4] | Potency [6] | Potency [7] | Potency [8] | Potency [9] | Potency [20] | Potency [10] | Potency [11] | Potency [12] | Potency [13] | Potency [14] | outcome [15] | Potency [16] | Potency [17] | Potency [18] | Potency [19]

CCC(C)C1N=C(C)C(C)S1 (stereo not given)
inactive: Potency [1] | Potency [2] | Potency [3] | outcome [4] | Potency [6] | Potency [7] | Potency [8] | Potency [9] | Potency [20] | Potency [10] | Potency [11] | Potency [12] | Potency [13] | Potency [14] | outcome [15] | Potency [16] | Potency [17] | Potency [18] | Potency [19]

O=C1c2ccccc2C(=O)c2c1ccc(O)c2O
inactive: Potency [1] | Potency [2] | Potency [3] | outcome [4] | max response [5] -2.45% | Potency [6] | Potency [7] | Potency [8] | Potency [9] | Potency [20] | Potency [11] | Potency [12] | Potency [13] | outcome [15] | Potency [16] | Potency [17] | Potency [18] | Potency [19]

CC1(C)CC(O)CC(C)(C)N1[O]
inactive: Potency [1] | Potency [2] | Potency [3] | outcome [4] | max response [5] 6.37% | Potency [6] | Potency [7] | Potency [8] | Potency [9] | Potency [11] | Potency [12] | Potency [13] | Potency [14] | outcome [15] | Potency [16] | Potency [17] | Potency [19]

C[C@@H](O)[C@H]1C(=O)N2C(C(=O)O)=C(S[C@@H]3CN[C@H](CNS(N)(=O)=O)C3)[C@H](C)[C@H]12
inactive: Potency [1] | Potency [2] | Potency [3] | outcome [4] | max response [5] 2.56% | Potency [6] | Potency [7] | Potency [8] | Potency [9] | Potency [20] | Potency [11] | Potency [12] | Potency [13] | Potency [14] | outcome [15] | Potency [16] | Potency [17] | Potency [18] | Potency [19]
